Compounds with a hit are over-represented: about 16% of the library has one in this group of screens.
DT40 TDP1 CPT: qHTS for Inhibitors of human tyrosyl-DNA phosphodiesterase 1 (TDP1): qHTS in cells in presence of CPT. chicken DT40 Tdp1-/-;hTDP1 cells + 20 nM CPT, ATP luminescence, 48 h. Potency, µM (top dose mostly 46.2 µM), most hits filed as inhibitors. 420,000 compounds, 12% hits. AID 686979, 2013; further: nearly all actives have a fitted effect of over 55% in size
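Cell growth measured by CellTiter-Glo luminescence after a minimum 48 h, 37 C compound exposure with 20 nM CPT in Tdp1-knockout DT40 cells stably expressing hTDP1, seeded 400/well; qHTS titration format.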
DT40 TDP1 no CPT: qHTS for Inhibitors of human tyrosyl-DNA phosphodiesterase 1 (TDP1): qHTS in cells in absence of CPT. DT40 Tdp1-/- hTDP1 cells, no CPT, ATP luminescence, 48 h. 420,000 compounds, 15% hits. Potency, µM (titrated, usually from 46.2 µM), most hits filed as inhibitors; further: nearly all actives have a fitted effect of over 55% in size
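Growth of hTDP1-complemented DT40 Tdp1-knockout cells is measured by ATP luminescence after at least 48 hr compound exposure at 37 °C, with DMSO substituting for the 20 nM CPT used in the parallel screen.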
miR-21 reporter: qHTS Assay for Modulators of miRNAs and/orActivators of miR-21 | Potency, µM (doses to about 38.3 µM), usual class: activators | HeLa miR-21 FLuc reporter, luciferase, 48 h | AID 2288, 2010 | 340,000 tested, under 10 active;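 further: miR-21 action dims this reporter so a rising signal means less miR-21 action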
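HeLa cells endogenously expressing miR-21, stably carrying CMV-driven firefly luciferase with a downstream miR-21 binding site, 2000 cells/well. Titrations up to approximately 40 uM, 48 hours; luciferase luminescence read.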
uPA surface inh: qHTS for Inhibitors of Cell Surface uPA Generation. Potency, µM (top dose mostly 38.3 µM), actives largely listed as inhibitors. AID 540303, 2011. cell surface uPA generation assay, qHTS. 330,000 compounds, 0.31% hits; active means well fitted inhibition curve with a large enough effect; inconclusive means small, poorly fitted or top-dose-only effect; inactive means no such curve, though single readings can be large or run the other way; tested in mouse RAW 264.7 cells; further: nearly all actives have a fitted effect of over 55% in size
TDP1 block: qHTS Assay for Inhibitors of Tyrosyl-DNA Phosphodiesterase (TDP1); Tyrosyl-DNA phosphodiesterase 1 (Homo sapiens), Q9NUW8; recombinant TDP1, AlphaScreen DNA substrate cleavage; Potency, µM (titrated, usually from 130 µM), hits mostly inhibitors; 350,000 compounds, 0.28% hits; AID 485290, 2010; further: nearly all actives have a fitted effect of over 40% in size
Target sequence (Q9NUW8 whole entry, looked up): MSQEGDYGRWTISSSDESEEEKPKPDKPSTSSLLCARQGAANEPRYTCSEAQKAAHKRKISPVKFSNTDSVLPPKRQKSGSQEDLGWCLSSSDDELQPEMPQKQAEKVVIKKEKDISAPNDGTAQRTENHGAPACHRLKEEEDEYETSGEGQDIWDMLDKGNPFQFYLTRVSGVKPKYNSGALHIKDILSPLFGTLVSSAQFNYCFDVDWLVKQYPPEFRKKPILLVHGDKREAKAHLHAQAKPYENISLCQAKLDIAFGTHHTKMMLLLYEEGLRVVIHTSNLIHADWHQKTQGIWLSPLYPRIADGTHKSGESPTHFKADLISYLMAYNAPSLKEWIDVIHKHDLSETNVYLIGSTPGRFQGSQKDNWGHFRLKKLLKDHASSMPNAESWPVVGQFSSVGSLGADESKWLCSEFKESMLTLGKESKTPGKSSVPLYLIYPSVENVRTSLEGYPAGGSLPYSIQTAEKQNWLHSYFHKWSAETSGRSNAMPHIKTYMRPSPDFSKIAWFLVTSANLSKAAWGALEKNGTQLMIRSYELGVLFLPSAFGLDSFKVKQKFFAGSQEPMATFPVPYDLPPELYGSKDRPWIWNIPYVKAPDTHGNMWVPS
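E. coli-derived human Tdp1, 1 nM final. Cpd preinc 15 min RT; substrate 15 nM final, 5 min RT; AS bead mix 10 ug/ml final, 10 min RT. Signal loss = tyrosine-FITC cleavage. No-enzyme wells = max signal.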
Large screens that a line does not name were inactive. Unless noted, the call rests on the fitted dose curve; in most records, active means well fitted curve in the direction sought with a large enough effect; inconclusive means small, poorly fitted or top-dose-only effect, or another doubt; inactive means no such curve, though single readings can be large; an effect the other way counts as inactive or inconclusive.

CN1CCN(CCOCCOc2ccc(Br)cc2Cl)CC1	DT40 TDP1 CPT inconclusive, DT40 TDP1 no CPT inconclusive (no result: TDP1 block)
COC(=O)c1ccc2nc(-c3ccc(C)cc3)c(Cc3cccc(F)c3)n2c1	DT40 TDP1 CPT 21µM, DT40 TDP1 no CPT 21µM (no result: miR-21 reporter, uPA surface inh, TDP1 block)
CCN(c1ccccc1)S(=O)(=O)c1ccc(Cl)c(NC(=O)CSc2n[nH]c(N)n2)c1	DT40 TDP1 no CPT inconclusive
O=C(O)Cc1coc2cc3c(cc12)CCC3	none
CN(C)c1oc(-c2ccc(OCc3ccccc3)cc2)nc1C#N	none
COc1cc2c(cc1OC)CN(CC(=O)Nc1ccc(F)cc1F)CC2	none (no result: TDP1 block)
C/C(=N\NC(=S)Nc1ccc(C)cc1)c1cccc(N)c1	DT40 TDP1 CPT inconclusive, DT40 TDP1 no CPT inconclusive
CCn1c(=O)n(CC)c2cc(N3CCCC3)c(NC(=O)c3ccc(C)c([N+](=O)[O-])c3)cc21	DT40 TDP1 CPT 6.5µM, DT40 TDP1 no CPT 7.3µM
O=C(c1ccco1)N1CCC(c2nc3c(nnn3Cc3ccccc3Cl)c(=O)[nH]2)CC1	DT40 TDP1 CPT inconclusive, DT40 TDP1 no CPT inconclusive
CC(=O)c1ccccc1C(=O)N1CCCC(C(=O)c2ccc(C(F)(F)F)cc2)C1 (stereo unspecified)	DT40 TDP1 CPT 23µM, DT40 TDP1 no CPT 23µM
OCCNc1nc(-c2cccnc2)nc2ccccc12	none
C(=N\Nc1nc(Nc2ccccc2)nc(Nc2ccccc2)n1)/c1cccnc1	DT40 TDP1 CPT 16.4µM, DT40 TDP1 no CPT 10.3µM
CCOC(=O)c1[nH]c(C)c(C(=O)O)c1C	none (no result: DT40 TDP1 CPT, DT40 TDP1 no CPT, uPA surface inh)
CC1CC2=C(NC(=S)NC2c2cccc(F)c2)/C(=C/c2cccc(F)c2)C1 (stereo unspecified)	DT40 TDP1 CPT inconclusive, DT40 TDP1 no CPT 16µM
O=C(/C=C/c1ccco1)NC(=S)Nc1ccc(N2CCOCC2)c(Cl)c1	DT40 TDP1 CPT 5.17µM, DT40 TDP1 no CPT 4.61µM
CN1/C(=C\C(=O)COC(=O)C2COc3ccccc3O2)C(C)(C)c2ccccc21 (stereo unspecified)	DT40 TDP1 CPT 11.6µM, DT40 TDP1 no CPT inconclusive
Cc1ccc(SCCC(=O)Nc2ccccc2C(=O)N2CCOCC2)cc1	none
CC(=O)c1ccc(NC(=S)NC(=O)/C=C/c2ccco2)cc1	DT40 TDP1 no CPT inconclusive (no result: TDP1 block)
CC[N+]1(CC)CC2=Cc3c(ccc4ccccc34)CC2C1 (stereo unspecified)	DT40 TDP1 CPT inconclusive, DT40 TDP1 no CPT 20.6µM
Cc1cccc(NC(=S)N2CCN(C(=O)c3ccco3)CC2)c1C	none
O=C(NCc1cccc(C(F)(F)F)c1)c1cccc(S(=O)(=O)NCc2ccccc2)c1	DT40 TDP1 CPT inconclusive, DT40 TDP1 no CPT 23µM
O=C(CC1(O)C(=O)Nc2ccccc21)c1ccccc1 (stereo unspecified)	DT40 TDP1 CPT inconclusive
O=C(N=Nc1c(O)[nH]c2ccccc12)c1cccc(S(=O)(=O)Nc2ccccc2Cl)c1	DT40 TDP1 CPT inconclusive
O=C1CC(c2c(Cl)cccc2Cl)c2c(ccc3ccccc23)N1 (stereo unspecified)	DT40 TDP1 CPT inconclusive, DT40 TDP1 no CPT 26µM (no result: uPA surface inh)
Cc1nc(-c2cccc(S(=O)(=O)N3CCC(C(=O)NCc4ccccc4)CC3)c2)no1	DT40 TDP1 CPT inconclusive, DT40 TDP1 no CPT inconclusive (no result: uPA surface inh)
CCOC1=C2[C@@H](CN(S(=O)(=O)c3ccc(C)cc3)[C@H]2c2cccc3ccccc23)[C@H]2C(=O)N(c3ccccc3)C(=O)[C@H]2C1	none (no result: miR-21 reporter, uPA surface inh, TDP1 block)
Cc1nc(N2CCN(Cc3ccc4c(c3)OCO4)CC2)c2cc(-c3ccccc3)sc2n1	DT40 TDP1 CPT 18.4µM, DT40 TDP1 no CPT 23.1µM
CC1CCCN(CCOc2ccc(Br)cc2)C1 (stereo unspecified)	none
CN1C(=O)C(O)(c2nnc(-c3ccccc3)o2)c2ccccc21 (stereo unspecified)	none
Cc1ccc(-c2cc(-c3ccccc3)nc(N/N=C/c3cccnc3)n2)cc1	DT40 TDP1 CPT 29.1µM, DT40 TDP1 no CPT inconclusive (no result: miR-21 reporter, TDP1 block)
COc1ccc2ccccc2c1CNCc1ccc(C)cc1	DT40 TDP1 CPT inconclusive, DT40 TDP1 no CPT inconclusive
COc1ccc2[nH]c3c(c2c1)CCN1C(=O)N([C@@H](C)C(=O)NCCc2ccc(OC)c(OC)c2)C(=O)[C@]31C	DT40 TDP1 CPT 23µM, DT40 TDP1 no CPT 15µM (no result: TDP1 block)
C=CCN(C(C(=O)OC)C(C)C)S(=O)(=O)CCl (stereo unspecified)	none (no result: DT40 TDP1 CPT, DT40 TDP1 no CPT, miR-21 reporter, uPA surface inh)
Oc1cccc(Nc2c3ccccc3nc3ccccc23)c1	DT40 TDP1 CPT 1.2µM, DT40 TDP1 no CPT 1.8µM, uPA surface inh inconclusive (no result: TDP1 block)
O=c1c2ccccc2nc(COc2ccccc2)n1/N=C/c1cc([N+](=O)[O-])ccc1O	DT40 TDP1 CPT 6.51µM, DT40 TDP1 no CPT 13µM
CONC(=O)c1ccc(-c2cccc3nccn23)cc1	DT40 TDP1 no CPT inconclusive (no result: miR-21 reporter, uPA surface inh, TDP1 block)
O=C(NN=Cc1ccccc1O)c1cccc([N+](=O)[O-])c1	DT40 TDP1 CPT 0.82µM, DT40 TDP1 no CPT 0.164µM (no result: miR-21 reporter, TDP1 block)
CN(c1ccccc1)S(=O)(=O)c1cccc(C(=O)NNC(=O)c2ccccc2)c1	DT40 TDP1 CPT 16µM, DT40 TDP1 no CPT 16µM
COc1ccc(N/N=C(\C#N)C(=N)N2CCCCC2)cc1	DT40 TDP1 no CPT inconclusive, uPA surface inh inconclusive
CCOC(=O)c1ccccc1NC(=O)c1ccc2c(Cl)c3c(nc2c1)CCC3	none (no result: uPA surface inh)
COc1cc(CCC(=O)Nc2ccc(Br)c(C(F)(F)F)c2)cc(OC)c1OC	DT40 TDP1 CPT 18µM, DT40 TDP1 no CPT 21µM
O=C(c1cccc(C(=O)N2CCN(c3ccccc3)CC2)c1)N1CCN(c2ccccc2)CC1	DT40 TDP1 CPT inconclusive, DT40 TDP1 no CPT 14.6µM (no result: uPA surface inh)

Screening data: PubChem BioAssay, National Center for Advancing Translational Sciences (NCATS)
